Test results: the supplement of paper PMC11732987, “Enantioselective OTUD7B fragment discovery through chemoproteomics screening and high-throughput optimisation” (Communications Chemistry, 2025)

Tests used:
Experiment in all cases: log2 ratio of Biotin-Ahx-Ub-VS probe labelling (fragment/DMSO); higher = less target engagement (more negative = stronger competition), active = hit call of the paper (q ≤ 0.05, log2 ratio ≤ -1)
Details in all cases: compound concentration: 200 uM; treatment time: 3 h
USP9X = USP9X (UniProt Q93008)
Method in brief: (§1)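 HEK293T lysate (495 µg per sample, in Tris/CHAPS/IGEPAL buffer with protease inhibitors) was exposed in triplicate for 3 h to fragment at 200 µM or to vehicle, then to Biotin-Ahx-Ub-VS at 0.5 µM final for 1 h. Labelled DUBs were enriched on NeutrAvidin, digested with LysC and trypsin, and analysed by diaPASEF LC-MS/MS. Spectronaut label-free quantities were normalised to the global median, and values are average log2 ratios of fragment over vehicle from an unpaired t-test. Only proteins with ≥2 unique peptides were used.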

UniProt O00487 = target: UniProt O00487
Method in brief: as §1

UniProt O00507 = target: UniProt O00507
Method in brief: as §1

UniProt P51784 = target: UniProt P51784
Method in brief: as §1

UniProt Q5T2D3 = target: T1, UniProt Q5T2D3
T1 sequence (whole entry): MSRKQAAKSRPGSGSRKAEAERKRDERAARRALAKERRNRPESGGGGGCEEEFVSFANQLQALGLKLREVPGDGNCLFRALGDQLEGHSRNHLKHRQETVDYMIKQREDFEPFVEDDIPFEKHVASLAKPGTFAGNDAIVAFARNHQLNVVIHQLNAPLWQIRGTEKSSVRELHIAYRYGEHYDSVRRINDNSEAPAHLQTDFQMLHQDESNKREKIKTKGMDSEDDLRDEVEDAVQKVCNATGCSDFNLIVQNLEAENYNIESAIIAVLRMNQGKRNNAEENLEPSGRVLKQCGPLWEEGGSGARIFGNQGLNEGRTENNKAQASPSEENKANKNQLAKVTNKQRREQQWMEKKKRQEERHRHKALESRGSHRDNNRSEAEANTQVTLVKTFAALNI
Method in brief: as §1

UniProt Q8TE49 = target: T2, UniProt Q8TE49
T2 sequence (whole entry): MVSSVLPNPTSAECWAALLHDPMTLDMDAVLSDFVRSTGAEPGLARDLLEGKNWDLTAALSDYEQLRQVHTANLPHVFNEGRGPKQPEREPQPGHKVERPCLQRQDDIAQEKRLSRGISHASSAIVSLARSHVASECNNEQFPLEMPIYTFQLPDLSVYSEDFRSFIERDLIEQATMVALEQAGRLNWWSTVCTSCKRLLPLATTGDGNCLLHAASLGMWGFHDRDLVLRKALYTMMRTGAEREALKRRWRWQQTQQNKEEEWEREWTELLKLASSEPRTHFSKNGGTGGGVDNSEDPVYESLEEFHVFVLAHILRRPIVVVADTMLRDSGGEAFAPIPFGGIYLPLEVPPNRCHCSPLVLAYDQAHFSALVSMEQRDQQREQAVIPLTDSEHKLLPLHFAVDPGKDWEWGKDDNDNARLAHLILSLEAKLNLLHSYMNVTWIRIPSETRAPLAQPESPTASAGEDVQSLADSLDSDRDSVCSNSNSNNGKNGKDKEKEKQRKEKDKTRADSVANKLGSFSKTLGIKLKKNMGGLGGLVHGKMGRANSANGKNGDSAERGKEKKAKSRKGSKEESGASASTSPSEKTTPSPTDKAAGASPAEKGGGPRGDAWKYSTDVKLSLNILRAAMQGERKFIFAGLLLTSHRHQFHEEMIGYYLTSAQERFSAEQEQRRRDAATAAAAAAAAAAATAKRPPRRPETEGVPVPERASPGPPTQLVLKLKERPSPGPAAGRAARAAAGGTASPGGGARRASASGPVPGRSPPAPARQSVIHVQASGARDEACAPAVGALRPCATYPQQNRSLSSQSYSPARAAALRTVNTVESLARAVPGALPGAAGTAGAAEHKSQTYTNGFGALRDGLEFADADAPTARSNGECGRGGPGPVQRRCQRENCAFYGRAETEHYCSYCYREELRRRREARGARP
Method in brief: as §1

UniProt Q9P2H5 = target: T3, UniProt Q9P2H5
T3 sequence (whole entry): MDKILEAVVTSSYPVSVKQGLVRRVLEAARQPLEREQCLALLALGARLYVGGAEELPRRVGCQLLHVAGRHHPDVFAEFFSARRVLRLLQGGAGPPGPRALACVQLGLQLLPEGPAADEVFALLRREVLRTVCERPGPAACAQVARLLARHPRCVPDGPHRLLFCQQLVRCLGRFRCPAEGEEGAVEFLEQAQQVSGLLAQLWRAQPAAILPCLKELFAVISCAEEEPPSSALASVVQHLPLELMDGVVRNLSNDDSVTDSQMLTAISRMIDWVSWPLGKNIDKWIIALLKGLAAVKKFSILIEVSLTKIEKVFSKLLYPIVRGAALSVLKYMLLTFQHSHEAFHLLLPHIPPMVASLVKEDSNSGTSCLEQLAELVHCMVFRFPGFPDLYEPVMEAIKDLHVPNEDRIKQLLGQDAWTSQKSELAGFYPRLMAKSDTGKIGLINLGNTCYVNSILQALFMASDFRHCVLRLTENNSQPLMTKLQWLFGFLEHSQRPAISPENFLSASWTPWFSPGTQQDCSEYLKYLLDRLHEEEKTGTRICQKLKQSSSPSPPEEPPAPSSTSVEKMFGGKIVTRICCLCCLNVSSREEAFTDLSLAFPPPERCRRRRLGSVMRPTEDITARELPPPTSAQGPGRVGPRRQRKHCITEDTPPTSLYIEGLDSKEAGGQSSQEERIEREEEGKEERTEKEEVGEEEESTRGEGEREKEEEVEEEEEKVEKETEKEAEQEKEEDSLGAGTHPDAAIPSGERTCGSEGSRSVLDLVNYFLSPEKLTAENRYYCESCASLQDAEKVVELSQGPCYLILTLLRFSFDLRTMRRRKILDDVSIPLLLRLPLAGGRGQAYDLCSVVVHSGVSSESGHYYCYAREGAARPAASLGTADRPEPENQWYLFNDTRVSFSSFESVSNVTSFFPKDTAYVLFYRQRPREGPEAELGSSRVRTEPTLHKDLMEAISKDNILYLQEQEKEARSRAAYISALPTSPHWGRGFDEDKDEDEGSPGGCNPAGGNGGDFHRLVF
Method in brief: as §1

UniProt Q9UGI0 = target: T4, UniProt Q9UGI0
T4 sequence (whole entry): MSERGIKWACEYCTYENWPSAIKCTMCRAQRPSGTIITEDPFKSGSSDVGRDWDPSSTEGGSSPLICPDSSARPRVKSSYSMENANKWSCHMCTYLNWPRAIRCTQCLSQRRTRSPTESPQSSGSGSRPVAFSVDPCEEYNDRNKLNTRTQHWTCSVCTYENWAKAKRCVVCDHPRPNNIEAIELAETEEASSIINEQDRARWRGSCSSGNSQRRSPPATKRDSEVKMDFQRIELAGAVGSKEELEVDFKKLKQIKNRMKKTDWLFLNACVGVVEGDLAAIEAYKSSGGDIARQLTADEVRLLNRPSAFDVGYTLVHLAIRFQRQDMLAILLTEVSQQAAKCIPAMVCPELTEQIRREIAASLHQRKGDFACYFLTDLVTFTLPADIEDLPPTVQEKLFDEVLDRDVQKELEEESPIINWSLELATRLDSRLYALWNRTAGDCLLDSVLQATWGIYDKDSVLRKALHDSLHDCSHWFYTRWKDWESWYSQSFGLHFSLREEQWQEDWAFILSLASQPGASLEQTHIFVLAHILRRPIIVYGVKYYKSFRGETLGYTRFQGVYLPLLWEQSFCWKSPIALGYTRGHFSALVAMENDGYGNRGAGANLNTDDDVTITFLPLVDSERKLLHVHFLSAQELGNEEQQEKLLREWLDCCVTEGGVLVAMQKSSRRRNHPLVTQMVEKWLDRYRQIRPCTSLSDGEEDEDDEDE
Method in brief: as §1

YOD1 = target: T5, YOD1 (UniProt Q5VVQ6)
T5 sequence (whole entry): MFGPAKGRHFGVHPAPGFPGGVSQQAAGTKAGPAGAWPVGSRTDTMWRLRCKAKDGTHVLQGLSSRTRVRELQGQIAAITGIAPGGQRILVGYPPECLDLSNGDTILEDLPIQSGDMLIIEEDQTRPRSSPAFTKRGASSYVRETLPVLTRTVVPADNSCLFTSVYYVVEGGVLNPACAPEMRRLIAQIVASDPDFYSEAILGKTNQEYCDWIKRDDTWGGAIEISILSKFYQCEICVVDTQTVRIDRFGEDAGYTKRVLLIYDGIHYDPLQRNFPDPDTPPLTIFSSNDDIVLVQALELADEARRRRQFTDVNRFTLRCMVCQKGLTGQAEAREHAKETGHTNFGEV
Method in brief: as §1

Measured: log2 ratio of Biotin-Ahx-Ub-VS probe labelling

UniProt O00487, sequence (O00487 whole entry): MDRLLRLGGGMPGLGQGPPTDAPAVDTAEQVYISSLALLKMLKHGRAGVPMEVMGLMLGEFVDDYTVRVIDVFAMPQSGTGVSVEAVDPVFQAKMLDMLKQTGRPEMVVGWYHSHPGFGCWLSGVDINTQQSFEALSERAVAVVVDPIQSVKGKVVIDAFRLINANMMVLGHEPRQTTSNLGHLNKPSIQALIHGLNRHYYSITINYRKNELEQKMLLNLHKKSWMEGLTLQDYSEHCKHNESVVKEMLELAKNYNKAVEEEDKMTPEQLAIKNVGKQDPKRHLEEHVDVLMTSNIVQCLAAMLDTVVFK
UniProt P51784, sequence (P51784 whole entry): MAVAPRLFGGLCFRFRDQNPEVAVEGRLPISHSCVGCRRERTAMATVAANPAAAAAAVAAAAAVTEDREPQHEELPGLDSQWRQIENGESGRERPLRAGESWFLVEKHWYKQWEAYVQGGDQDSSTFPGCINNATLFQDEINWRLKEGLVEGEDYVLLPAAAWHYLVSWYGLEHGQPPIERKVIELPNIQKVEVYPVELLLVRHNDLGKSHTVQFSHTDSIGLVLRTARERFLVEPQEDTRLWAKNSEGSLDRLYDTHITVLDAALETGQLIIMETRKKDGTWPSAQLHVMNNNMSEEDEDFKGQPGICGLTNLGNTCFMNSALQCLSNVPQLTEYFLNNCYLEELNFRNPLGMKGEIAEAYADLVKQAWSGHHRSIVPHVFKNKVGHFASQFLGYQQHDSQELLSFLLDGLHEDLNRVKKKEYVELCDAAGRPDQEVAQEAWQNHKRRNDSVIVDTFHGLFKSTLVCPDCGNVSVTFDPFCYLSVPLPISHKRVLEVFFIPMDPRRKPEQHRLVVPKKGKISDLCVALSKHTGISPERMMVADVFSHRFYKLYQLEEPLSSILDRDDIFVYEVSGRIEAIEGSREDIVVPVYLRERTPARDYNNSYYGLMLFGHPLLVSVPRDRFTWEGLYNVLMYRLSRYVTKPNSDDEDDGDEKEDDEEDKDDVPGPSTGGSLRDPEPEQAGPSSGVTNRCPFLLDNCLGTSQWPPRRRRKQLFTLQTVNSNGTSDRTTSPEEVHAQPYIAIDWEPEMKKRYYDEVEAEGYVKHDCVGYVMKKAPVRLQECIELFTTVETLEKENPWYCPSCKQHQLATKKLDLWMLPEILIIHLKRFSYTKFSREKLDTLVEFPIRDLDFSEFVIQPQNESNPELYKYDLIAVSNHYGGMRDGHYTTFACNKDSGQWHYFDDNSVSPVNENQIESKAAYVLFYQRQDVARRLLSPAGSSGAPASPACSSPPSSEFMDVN
UniProt O00507, sequence (O00507 whole entry): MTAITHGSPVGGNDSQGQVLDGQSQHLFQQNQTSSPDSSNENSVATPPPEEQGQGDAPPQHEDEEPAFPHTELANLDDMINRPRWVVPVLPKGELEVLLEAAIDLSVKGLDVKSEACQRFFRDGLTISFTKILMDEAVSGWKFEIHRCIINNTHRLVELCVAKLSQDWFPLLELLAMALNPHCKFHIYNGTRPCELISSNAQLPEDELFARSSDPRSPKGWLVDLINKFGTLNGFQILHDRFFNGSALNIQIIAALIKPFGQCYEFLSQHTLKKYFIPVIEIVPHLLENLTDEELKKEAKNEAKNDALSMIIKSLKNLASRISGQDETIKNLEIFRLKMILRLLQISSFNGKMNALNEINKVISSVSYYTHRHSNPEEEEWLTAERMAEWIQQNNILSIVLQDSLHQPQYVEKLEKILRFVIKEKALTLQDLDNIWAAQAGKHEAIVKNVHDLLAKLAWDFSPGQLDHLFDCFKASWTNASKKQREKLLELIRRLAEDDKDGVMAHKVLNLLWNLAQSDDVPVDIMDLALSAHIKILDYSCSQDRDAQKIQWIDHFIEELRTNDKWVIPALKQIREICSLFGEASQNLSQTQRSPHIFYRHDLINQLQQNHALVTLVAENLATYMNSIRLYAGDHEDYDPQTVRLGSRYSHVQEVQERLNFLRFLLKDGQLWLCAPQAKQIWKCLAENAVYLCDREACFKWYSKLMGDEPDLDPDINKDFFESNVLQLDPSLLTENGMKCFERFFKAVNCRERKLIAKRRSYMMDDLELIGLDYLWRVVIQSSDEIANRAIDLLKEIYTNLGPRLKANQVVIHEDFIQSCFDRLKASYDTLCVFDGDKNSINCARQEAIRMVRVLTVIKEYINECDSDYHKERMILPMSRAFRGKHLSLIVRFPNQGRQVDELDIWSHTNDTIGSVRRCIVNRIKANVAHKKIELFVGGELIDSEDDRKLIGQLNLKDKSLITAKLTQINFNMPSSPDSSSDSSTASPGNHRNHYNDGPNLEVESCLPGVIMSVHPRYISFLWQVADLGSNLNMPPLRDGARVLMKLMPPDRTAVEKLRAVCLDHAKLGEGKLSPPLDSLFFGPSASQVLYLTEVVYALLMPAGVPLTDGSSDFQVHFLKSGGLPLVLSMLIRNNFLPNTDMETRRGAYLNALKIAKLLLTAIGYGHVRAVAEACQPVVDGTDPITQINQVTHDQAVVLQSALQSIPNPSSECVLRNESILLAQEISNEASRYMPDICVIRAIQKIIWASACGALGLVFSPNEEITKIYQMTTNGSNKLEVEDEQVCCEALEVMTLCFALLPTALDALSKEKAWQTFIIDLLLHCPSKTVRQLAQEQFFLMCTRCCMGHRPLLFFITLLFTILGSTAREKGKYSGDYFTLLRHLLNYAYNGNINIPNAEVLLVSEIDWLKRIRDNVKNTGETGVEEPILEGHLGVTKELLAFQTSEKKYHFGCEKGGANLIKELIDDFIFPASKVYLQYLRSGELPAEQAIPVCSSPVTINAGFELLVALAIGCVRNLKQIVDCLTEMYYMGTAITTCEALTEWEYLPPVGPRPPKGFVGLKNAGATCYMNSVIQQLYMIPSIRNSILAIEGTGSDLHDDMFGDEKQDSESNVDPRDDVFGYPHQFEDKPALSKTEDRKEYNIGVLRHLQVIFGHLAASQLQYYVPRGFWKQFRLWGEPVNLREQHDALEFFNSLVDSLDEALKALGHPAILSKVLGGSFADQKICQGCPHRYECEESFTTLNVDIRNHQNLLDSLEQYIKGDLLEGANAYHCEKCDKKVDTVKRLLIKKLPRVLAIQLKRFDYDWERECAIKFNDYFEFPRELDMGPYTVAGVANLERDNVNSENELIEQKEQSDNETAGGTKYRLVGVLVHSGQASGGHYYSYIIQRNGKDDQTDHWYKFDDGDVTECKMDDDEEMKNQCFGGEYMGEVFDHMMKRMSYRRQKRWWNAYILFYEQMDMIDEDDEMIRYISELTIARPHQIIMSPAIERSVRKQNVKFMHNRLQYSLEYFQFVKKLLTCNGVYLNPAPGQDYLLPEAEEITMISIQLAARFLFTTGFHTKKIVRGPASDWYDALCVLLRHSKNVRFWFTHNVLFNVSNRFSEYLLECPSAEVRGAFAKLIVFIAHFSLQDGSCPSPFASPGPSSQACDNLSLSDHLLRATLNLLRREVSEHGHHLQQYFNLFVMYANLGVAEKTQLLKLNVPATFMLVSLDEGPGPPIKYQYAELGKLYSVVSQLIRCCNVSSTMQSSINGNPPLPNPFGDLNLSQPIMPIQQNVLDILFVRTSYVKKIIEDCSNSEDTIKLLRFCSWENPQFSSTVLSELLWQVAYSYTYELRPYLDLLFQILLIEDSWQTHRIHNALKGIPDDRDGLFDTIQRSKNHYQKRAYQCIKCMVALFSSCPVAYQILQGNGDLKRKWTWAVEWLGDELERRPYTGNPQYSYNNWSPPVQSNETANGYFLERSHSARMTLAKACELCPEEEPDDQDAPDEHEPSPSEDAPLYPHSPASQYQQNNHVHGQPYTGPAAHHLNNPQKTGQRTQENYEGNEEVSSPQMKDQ

CC(NC(=O)CCl)c1noc(Cc2ccccc2)n1 (centres undefined)
inactive: USP9X -0.262 | UniProt O00487 -0.231 | UniProt O00507 -0.447 | UniProt P51784 -0.0798 | UniProt Q5T2D3 -0.347 | UniProt Q8TE49 -0.443 | UniProt Q9P2H5 -0.534 | UniProt Q9UGI0 -0.904 | YOD1 -0.247
